Data published in PubChem BioAssay AID1159580 (chemical genetic matrix, 2015).
Values joined by “and” are separate entries in the source; they are usually repeats but may differ in a detail not shown here. Equal entries are not always repeated. Screen size: about 5,500 compounds; about 2,000 (36%) were called active. Not shown: some 18% with an inconclusive outcome. Rule as the data show it: active = normalized growth mostly below about 0.91 (no sharp cut-off); inconclusive = no clear call, values can overlap the other calls; inactive = mostly above about 0.92. The list shows a part of the results.

Test: chemical genetic growth profiling, strain panel (AID 1159580);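 also: tested at 20 µM; growth read once vehicle control cultures reached saturation at 30 °C; 1 = growth at the plate median or of vehicle wells; lower values mean less growth of the strain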
Conditions: S. cerevisiae deletion strains, growth OD

Measured: normalized growth

CC1(C)C(=O)C=C[C@@]2(C)C1C=C[C@]1(C)C2CC[C@@]2(C)[C@H](c3ccoc3)OC(=O)C3OC321 (some centres not stated)
active: locus YDR137W, strain rgp1, stronger effect = lower value 0.663 | locus YDR159W, strain sac3, stronger effect = lower value 0.843 | locus YDR392W, strain spt3, stronger effect = lower value 0.314 | locus YJL129C, strain trk1, stronger effect = lower value 0.867 | locus YLR039C, strain RIC1, stronger effect = lower value 0.624 | locus YLR262C, strain YPT6 (second series), stronger effect = lower value 0.67 | locus YLR320W, strain mms22, stronger effect = lower value 0.838 | locus YLR418C, strain cdc73, stronger effect = lower value 0.655 | locus YMR205C, strain PFK2, stronger effect = lower value 0.841 | locus YNL071W, strain lat1, stronger effect = lower value 0.695 | locus YNL307C, strain MCK1, stronger effect = lower value 0.867 | locus YOR184W, strain ser1, stronger effect = lower value 0.715
inactive: locus YAL013W, strain DEP1, stronger effect = lower value 0.949 | locus YAL021C, strain ccr4, stronger effect = lower value 1.02 | locus YAL026C, strain drs2, stronger effect = lower value 0.972 | locus YAL030W, strain snc1, stronger effect = lower value 0.985 | locus YBL061C, strain skt5, stronger effect = lower value 0.974 | locus YBR009C, strain hhf1, stronger effect = lower value 0.915 | locus YBR021W, strain FUR4, stronger effect = lower value 1.01 | locus YBR023C, strain chs3, stronger effect = lower value 0.981 | locus YBR171W, strain sec66, stronger effect = lower value 0.971 | locus YBR229C, strain ROT2, stronger effect = lower value 0.986 | locus YBR231C, strain swc5, stronger effect = lower value 1 | locus YBR279W, strain paf1, stronger effect = lower value 0.964 | locus YCL011C, strain gbp2, stronger effect = lower value 0.981 | locus YCL016C, strain dcc1, stronger effect = lower value 0.98 | locus YCL029C, strain bik1, stronger effect = lower value 0.986 | locus YCL061C, strain MRC1, stronger effect = lower value 0.971 | locus YCL069W, strain vba3, stronger effect = lower value 1 | locus YCR088W, strain abp1, stronger effect = lower value 1 | locus YDL005C, strain med2, stronger effect = lower value 0.988 | locus YDL035C, strain GPR1, stronger effect = lower value 0.979 | locus YDL040C, strain nat1, stronger effect = lower value 1 | locus YDL074C, strain BRE1, stronger effect = lower value 0.862 | locus YDL101C, strain DUN1, stronger effect = lower value 0.957 | locus YDL134C, strain PPH21, stronger effect = lower value 0.948 | locus YDL185W, strain tfp1, stronger effect = lower value 0.998 | locus YDL192W, strain arf1, stronger effect = lower value 0.94 | locus YDR001C, strain nth1, stronger effect = lower value 0.991 | locus YDR069C, strain doa4, stronger effect = lower value 1 | locus YDR101C, strain arx1, stronger effect = lower value 0.978 | locus YDR150W, strain NUM1, stronger effect = lower value 0.996 | locus YDR162C, strain NBP2, stronger effect = lower value 0.888 | locus YDR195W, strain ref2 1.02 | locus YDR297W, strain sur2, stronger effect = lower value 0.985 | locus YDR318W, strain mcm21, stronger effect = lower value 0.939 | locus YDR334W, strain swr1, stronger effect = lower value 0.983 | locus YDR335W, strain msn5, stronger effect = lower value 0.998 | locus YDR388W, stronger effect = lower value 0.984 | locus YDR502C, strain sam2, stronger effect = lower value 0.948 | locus YEL003W, strain gim4, stronger effect = lower value 0.979 | locus YEL037C, strain rad23, stronger effect = lower value 0.992 | locus YEL061C, strain CIN8 (second series), stronger effect = lower value 0.997 | locus YEL061C, strain CIN8, stronger effect = lower value 0.983 | locus YER015W, strain faa2, stronger effect = lower value 0.985 | locus YER016W, strain bim1, stronger effect = lower value 0.993 | locus YER110C, stronger effect = lower value 0.986 | locus YER111C, strain swi4, stronger effect = lower value 0.994 | locus YER155C, strain BEM2 (second series), stronger effect = lower value 0.894 | locus YER155C, strain BEM2, stronger effect = lower value 0.953 | locus YER167W, strain BCK2, stronger effect = lower value 0.976 | locus YFR010W, strain ubp6, stronger effect = lower value 1 | locus YGL078C, strain dbp3, stronger effect = lower value 0.993 | locus YGL086W, strain mad1, stronger effect = lower value 0.948 | locus YGL167C, strain pmr1, stronger effect = lower value 0.967 | locus YGL173C, strain kem1, stronger effect = lower value 0.97 | locus YGL227W, strain vid30, stronger effect = lower value 0.991 | locus YGL240W, strain doc1, stronger effect = lower value 1.02 | locus YGL248W, strain PDE1, stronger effect = lower value 0.974 | locus YGL253W, strain hxk2, stronger effect = lower value 0.992 | locus YGR135W, strain pre9, stronger effect = lower value 0.953 | locus YGR252W, strain gcn5, stronger effect = lower value 0.912 | locus YHR013C, strain ard1, stronger effect = lower value 0.916 | locus YHR027C, strain rpn1, stronger effect = lower value 0.971 | locus YHR030C, strain SLT2, stronger effect = lower value 0.915 | locus YHR079C, strain IRE1 (second series), stronger effect = lower value 0.977 | locus YHR079C, strain IRE1, stronger effect = lower value 0.943 | locus YHR094C, strain hxt1, stronger effect = lower value 0.989 | locus YHR129C, strain ARP1, stronger effect = lower value 0.926 | locus YHR142W, strain chs7, stronger effect = lower value 0.987 | locus YHR200W, strain rpn10, stronger effect = lower value 0.986 | locus YIL066C, strain RNR3, stronger effect = lower value 0.897 | locus YIL073C, strain SPO22, stronger effect = lower value 0.953 | locus YIL125W, strain kgd1, stronger effect = lower value 0.993 | locus YIR030C, strain dcg1, stronger effect = lower value 0.98 | locus YJL092W, strain hpr5, stronger effect = lower value 0.997 | locus YJL095W, strain BCK1 (second series), stronger effect = lower value 0.967 | locus YJL095W, strain BCK1, stronger effect = lower value 0.799 and 0.923 | locus YJL115W, strain asf1, stronger effect = lower value 1 | locus YJL134W, strain LCB3, stronger effect = lower value 0.997 | locus YJL154C, strain vps35, stronger effect = lower value 0.995 | locus YJL164C, strain tpk1, stronger effect = lower value 0.967 | locus YJL166W, strain qcr8, stronger effect = lower value 0.919 | locus YJL168C, strain set2, stronger effect = lower value 0.964 | locus YJL187C, strain SWE1 (second series), stronger effect = lower value 0.951 | locus YJL187C, strain SWE1, stronger effect = lower value 0.987 | locus YJR066W, strain TOR1, stronger effect = lower value 0.894 | locus YKL009W, strain mrt4, stronger effect = lower value 0.995 | locus YKL068W, stronger effect = lower value 0.998 | locus YKL085W, strain MDH1 (second series), stronger effect = lower value 0.985 | locus YKL085W, strain MDH1, stronger effect = lower value 0.985 | locus YKL160W, strain elf1, stronger effect = lower value 0.973 | locus YKL190W, strain CNB1, stronger effect = lower value 0.992 | locus YKR001C, strain vps1, stronger effect = lower value 0.949 | locus YKR026C, strain gcn3, stronger effect = lower value 0.995 | locus YKR091W, strain srl3, stronger effect = lower value 0.992 | locus YLL001W, strain dnm1, stronger effect = lower value 0.99 | locus YLL026W, stronger effect = lower value 0.986 | locus YLL041C, strain sdh2, stronger effect = lower value 0.989 | locus YLR027C, strain aat2, stronger effect = lower value 0.959 | locus YLR058C, strain SHM2, stronger effect = lower value 0.97 | locus YLR102C, strain apc9, stronger effect = lower value 0.992 | locus YLR113W, strain HOG1, stronger effect = lower value 0.957 | locus YLR221C, strain rsa3, stronger effect = lower value 0.959 | locus YLR258W, strain gsy2, stronger effect = lower value 0.997 | locus YLR268W, strain sec22, stronger effect = lower value 0.911 | locus YLR330W, strain CHS5, stronger effect = lower value 0.954 | locus YLR342W, strain FKS1, stronger effect = lower value 0.924 | locus YLR357W, strain rsc2, stronger effect = lower value 1.03 | locus YLR370C, strain arc18, stronger effect = lower value 0.988 | locus YLR371W, strain rom2, stronger effect = lower value 0.933 | locus YLR384C, strain iki3, stronger effect = lower value 0.99 | locus YML016C, strain PPZ1, stronger effect = lower value 0.991 | locus YML032C, strain rad52, stronger effect = lower value 0.944 | locus YML120C, strain ndi1, stronger effect = lower value 0.994 | locus YML124C, strain tub3, stronger effect = lower value 0.983 | locus YMR058W, strain fet3, stronger effect = lower value 0.976 | locus YMR078C, strain ctf18, stronger effect = lower value 0.956 | locus YMR125W, strain sto1, stronger effect = lower value 0.969 | locus YMR129W, stronger effect = lower value 0.984 | locus YMR223W, strain ubp8, stronger effect = lower value 0.963 | locus YMR231W, strain pep5, stronger effect = lower value 0.964 | locus YMR307W, strain GAS1, stronger effect = lower value 0.81 | locus YNL067W, strain RPL9B, stronger effect = lower value 0.973 | locus YNL183C, strain NPR1, stronger effect = lower value 0.921 | locus YNL209W, strain ssb2, stronger effect = lower value 0.984 | locus YNL233W, strain BNI4, stronger effect = lower value 0.955 | locus YNL248C, strain rpa49, stronger effect = lower value 0.978 | locus YNL250W, strain rad50, stronger effect = lower value 0.987 | locus YNL271C, strain bni1, stronger effect = lower value 0.983 | locus YNL298W, strain CLA4, stronger effect = lower value 0.989 | locus YNL322C, strain KRE1 (second series), stronger effect = lower value 1.01 | locus YNL322C, strain KRE1, stronger effect = lower value 0.983 | locus YNR049C, strain mso1, stronger effect = lower value 0.985 | locus YNR052C, strain pop2, stronger effect = lower value 0.951 | locus YOL006C, strain TOP1, stronger effect = lower value 0.959 | locus YOL012C, strain htz1 0.78 | locus YOL147C, strain pex11, stronger effect = lower value 0.961 | locus YOR001W, strain rrp6, stronger effect = lower value 0.991 | locus YOR061W, strain CKA2, stronger effect = lower value 0.983 | locus YOR069W, strain VPS5, stronger effect = lower value 0.992 | locus YOR070C, strain gyp1, stronger effect = lower value 0.952 | locus YOR080W, strain dia2, stronger effect = lower value 0.992 | locus YOR083W, strain WHI5, stronger effect = lower value 0.977 | locus YOR106W, strain vam3, stronger effect = lower value 0.972 | locus YOR136W, strain idh2, stronger effect = lower value 0.979 | locus YOR144C, strain elg1, stronger effect = lower value 0.957 | locus YOR231W, strain MKK1, stronger effect = lower value 0.936 | locus YOR265W, strain rbl2, stronger effect = lower value 0.986 | locus YOR270C, strain vph1, stronger effect = lower value 0.905 | locus YOR290C, strain snf2, stronger effect = lower value 0.938 | locus YOR316C, strain cot1, stronger effect = lower value 0.983 | locus YPL051W, strain arl3, stronger effect = lower value 0.945 | locus YPL078C, strain atp4, stronger effect = lower value 0.979 | locus YPL106C, strain sse1, stronger effect = lower value 0.942 | locus YPL240C, strain hsp82, stronger effect = lower value 0.985 | locus YPL256C, strain CLN2, stronger effect = lower value 0.92 | locus YPR119W, strain clb2, stronger effect = lower value 0.979 | locus YPR141C, strain kar3, stronger effect = lower value 0.977 | locus YPR163C, strain tif3, stronger effect = lower value 0.938 | locus YPR167C, strain met16, stronger effect = lower value 0.973 | strain wtn01, stronger effect = lower value 0.952
